Data from PubChem BioAssay.
Entries with a potency or affinity are not part of this list. Active and inactive are the calls of the source.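 How the source made its calls: active means signal drop whose fitted half-maximal concentration is at most twice the top valid dose, in every test run; inconclusive means mixed calls across runs, poor fit, or flat 30 to 70% inhibition; inactive means wrong direction, flat within 30%, or potency beyond limit.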

Assay: cytotoxicity in PAX8-dependent RMG-1 cells, dose response, cell-based, cherry-pick (AID 687029);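 further: cells exposed to compound for 96 hours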
Settings: RMG-1 viability, CellTiterGlo ATP luminescence, 96 h; series mostly up to 35 µM

SMILES	outcome
COc1cccc(S(=O)(=O)N2C[C@@H]3N[C@H](C2)C3c2ccc(/C=C/c3ccccc3)cc2)c1 (stereo not given in full)	inactive
O=C(Nc1ccc(F)cc1)N1CCCCN2[C@@H](CO)[C@@H](c3ccc(C#Cc4ccccc4)cc3)[C@@H]2C1	inactive
C[C@H](CO)N1C[C@H](C)[C@@H](CN(C)Cc2ccc(Cl)c(Cl)c2)Oc2ccc(NS(=O)(=O)c3ccccc3)cc2CC1=O	inactive
COc1ccc(S(=O)(=O)N(C)C[C@H]2OCCCC[C@H](C)Oc3ccc(NS(=O)(=O)c4ccc(F)cc4)cc3C(=O)N([C@@H](C)CO)C[C@@H]2C)cc1	inactive
CN(C)CCN(C(=O)/C=C/c1cccs1)c1nc2c(F)cc(F)cc2s1	inactive
CN1c2ccc(-c3ccccc3)cc2[C@H]2[C@H](CCN2C(=O)NC2CCCCC2)[C@@H]1CO	inactive
C[C@@H]1CCCCO[C@H](CN(C)C(=O)Cc2ccccc2)[C@@H](C)CN([C@@H](C)CO)C(=O)c2cc(NC(=O)Nc3ccc(C(F)(F)F)cc3)ccc2O1	inactive
C[C@@H]1CN([C@H](C)CO)C(=O)c2cc(NC(=O)Nc3ccccc3)ccc2O[C@@H](C)CCCCO[C@@H]1CN(C)Cc1ccc(C(F)(F)F)cc1	inactive
COc1ccc(-c2cnc3c(NC=O)cc(-c4cccc(NS(C)(=O)=O)c4)cn23)cc1OC	inactive
Cc1ccc(S(=O)(=O)Nc2ccc3c(c2)C(=O)N([C@@H](C)CO)C[C@@H](C)[C@H](CN(C)Cc2ccc(C(F)(F)F)cc2)OCCCC[C@H](C)O3)cc1	inactive
C[C@@H]1CN([C@H](C)CO)C(=O)c2cc(NC(=O)Nc3ccc(C(F)(F)F)cc3)ccc2O[C@@H](C)CCCCO[C@@H]1CN(C)C(=O)c1ccccc1	inactive
COc1cc(/C=C2\SC(=S)N(CCC(=O)N3CCCCC3)C2=O)cc(OC)c1OC	inactive
O=C1/C(=C/c2ccccc2F)SC(=S)N1CC(=O)N1CCCCC1c1cccnc1 (stereo not given)	inactive
CC(=O)Nc1ccc(S(=O)(=O)c2ccnc3cc(Cl)ccc23)cc1	inactive
Cc1nc(SCC(=O)Nc2nc3ccccc3s2)c(C#N)c(C)c1C	inactive
O=S(=O)(c1ccccc1F)N1CC[C@@H]2[C@H]1c1cc(-c3cccc(F)c3)ccc1N[C@@H]2CO	inactive
Cc1noc(C)c1S(=O)(=O)Nc1ccc2c(c1)C(=O)N([C@H](C)CO)C[C@H](C)[C@@H](CN(C)C(=O)Nc1ccc(C(F)(F)F)cc1)OCCCC[C@H](C)O2	inactive
Cc1ccc(S(=O)(=O)Nc2ccc3c(c2)nc(CCN2CCCC2)n3C)cc1	inactive
Cc1ccc(S(=O)(=O)N(C)C[C@@H]2Oc3cc(C#Cc4ccncc4)ccc3S(=O)(=O)N([C@H](C)CO)C[C@@H]2C)cc1	inactive
COc1ccc(S(=O)(=O)Nc2ccc3c(c2)C(=O)N([C@H](C)CO)C[C@H](C)[C@H](CN(C)Cc2ccc(C(F)(F)F)cc2)OCCCC[C@H](C)O3)cc1	inactive

SMILES	outcome
Cc1ccc(-c2csc(NC3OC(=O)c4ccccc43)n2)cc1 (stereo not given)	inactive
O=C(/C=C/c1ccccc1)Nc1cccc(C(=O)O)c1	inactive
C[C@H]1CCCCO[C@H](CN(C)C(=O)C2CCCCC2)[C@@H](C)CN([C@@H](C)CO)C(=O)c2cc(NC(=O)Nc3ccc(F)cc3)ccc2O1	inactive
C[C@H](CO)N1C[C@H](C)[C@@H](CN(C)C(=O)C2CCCCC2)OCCCC[C@H](C)Oc2ccc(NS(=O)(=O)c3ccc(Cl)cc3)cc2C1=O	inactive
Cc1ccc2cccc(NS(=O)(=O)c3ccccc3)c2n1	inactive
COc1cccc2c1C(=O)c1c(O)c3c(c(O)c1C2=O)C[C@@](O)(C(=O)CO)C[C@@H]3O[C@H]1C[C@H](N)[C@H](O)[C@H](C)O1	inactive
C[C@@H]1CN([C@H](C)CO)C(=O)c2cc(NC(=O)NC3CCCCC3)ccc2O[C@@H](C)CCCCO[C@H]1CN(C)Cc1ccc(C(F)(F)F)cc1	inactive
COc1ccc(CN(C)C[C@H]2OCCCC[C@@H](C)Oc3ccc(NC(=O)Nc4ccc(F)cc4)cc3C(=O)N([C@@H](C)CO)C[C@@H]2C)cc1	inactive
Cc1ccc(S(=O)(=O)N(C)C[C@@H]2Oc3cc(C#Cc4ccncc4)ccc3S(=O)(=O)N([C@H](C)CO)C[C@H]2C)cc1	inactive
Cc1ccc(S(=O)(=O)Nc2ccc3c(c2)CC(=O)N([C@@H](C)CO)C[C@H](C)[C@@H](CN(C)C(=O)Nc2ccc(C(F)(F)F)cc2)O3)cc1	inactive
Cc1cccc(/C=C(\c2nc3ccccc3[nH]2)S(=O)(=O)c2ccccc2)c1	inactive
CO[C@@H]1CN(C)C(=O)c2cc(NC(=O)c3ccc(-c4ccccc4)cc3)ccc2OC[C@H](C)NC[C@H]1C	inactive
COc1cc2c(c(OC)c1OC)-c1ccc(OC)c(=O)cc1[C@@H](NC(C)=O)CC2	inactive
Cc1ccccc1S(=O)(=O)N1CC[C@@H]2[C@H](CO)Nc3ccc(-c4cccc(F)c4)cc3[C@@H]21	inactive
COc1ccccc1C#Cc1ccc2c(c1)O[C@H](CN(C)Cc1cccnc1)[C@H](C)CN([C@@H](C)CO)S2(=O)=O	inactive
CC(C)CC#Cc1ccc2c(c1)O[C@H](CN(C)Cc1ccc(C(=O)O)cc1)[C@@H](C)CN([C@H](C)CO)S2(=O)=O	inactive
Cc1cc(C)c2sc(NNC(=O)c3ccc(S(=O)(=O)N4CCc5ccccc5C4)cc3)nc2c1	inactive
O=C(NCCc1ccccc1)c1ccc2c(c1)OCCCO2	inactive
C[C@@H]1CCCCO[C@H](CN(C)Cc2ccc(C(F)(F)F)cc2)[C@H](C)CN([C@@H](C)CO)C(=O)c2cc(NS(=O)(=O)c3ccc(F)cc3)ccc2O1	inactive
Cc1cc(NC(=O)CCCS(=O)(=O)c2nc(-c3cccs3)cc(C(F)(F)F)n2)no1	inactive
